# Measurements as given in PubChem BioAssay (NCI).
# About 79,000 compounds went through this panel and 15% of them were active in at least one assay; those are over-represented in the sample as a whole. Values without a mark were called inactive. Active and inactive are the calls of the source. No stated cut-off is given here; in the data, active means growth inhibition above about 70%; inactive means the rest.
# What was measured:
# [1] = NCI Yeast Anticancer Drug Screen. Data for the rad52 strain (AID 147);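 further: 0% = growth of vehicle-treated control cultures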; details: S. cerevisiae rad52 mutant growth inhibition, hits give high values
# Outline: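 Read-out: growth inhibition versus vehicle-treated controls. Cells were a DNA repair-deficient yeast strain treated with compounds.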
# [2] = NCI Yeast Anticancer Drug Screen. Data for the wt1 strain (AID 149);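 further: 0% = growth of vehicle-treated wt1 cultures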; details: S. cerevisiae wt1 strain (SPY 50644) growth inhibition, hits give high values
# Outline: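 Measured: growth of wt1 yeast under compound versus vehicle treatment, reported as inhibition.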
# [3] = NCI Yeast Anticancer Drug Screen. Data for the rad50EPP+ strain (AID 151);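 further: 0% = growth of vehicle-treated control cultures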; details: S. cerevisiae rad50 mutant strain, hits give high values
# Outline: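 Growth inhibition read against vehicle controls in rad50EPP+ yeast, a strain altered in DNA damage repair, after compound exposure.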
# [4] = NCI Yeast Anticancer Drug Screen. Data for the mgt1 strain (AID 153); details: S. cerevisiae mgt1 mutant growth inhibition, hits give high values
# Outline: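 mgt1 yeast grown with test compound; read-out is growth inhibition versus vehicle-treated cultures.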
# [5] = NCI Yeast Anticancer Drug Screen. Data for the rad50 strain (AID 155);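 further: 0% = growth of vehicle-only cultures of the same strain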; details: S. cerevisiae rad50 strain growth inhibition, hits give high values
# Outline: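 Growth of the mutant yeast was measured after compound exposure and referenced to vehicle-treated cultures.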
# [6] = NCI Yeast Anticancer Drug Screen. Data for the mec2-1 strain (AID 157); details: S. cerevisiae mec2-1 strain, hits give high values
# Outline: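 Yeast mec2-1 mutant treated with compound. Readout: growth inhibition vs vehicle controls.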
# [7] = NCI Yeast Anticancer Drug Screen. Data for the rad14 strain (AID 159);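 further: 0% = growth of vehicle-treated control cultures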; details: S. cerevisiae rad14 strain growth inhibition, hits give high values
# Outline: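 Here, inhibition of yeast growth was measured after compound exposure, using a strain with a genetic defect in DNA damage repair and vehicle-treated cultures as the reference.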
# [8] = NCI Yeast Anticancer Drug Screen. Data for the sgs1 mgt1 strain (AID 161);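 further: 0% = growth of cultures given vehicle only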; details: S. cerevisiae sgs1 mgt1 strain, hits give high values
# Outline: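 Inhibition of yeast growth, normalised to vehicle-treated controls, is reported for a strain bearing genetic alterations in DNA damage repair.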
# [9] = NCI Yeast Anticancer Drug Screen. Data for the CLN2oe strain (AID 163);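 further: 0% = growth of vehicle-only control cultures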; details: S. cerevisiae CLN2oe strain, hits give high values
# Outline: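 Read-out: yeast growth inhibition, expressed relative to vehicle-only controls. The strain bears an engineered cell-cycle alteration.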
# [10] = NCI Yeast Anticancer Drug Screen. Data for the cln2 rad14 strain (AID 165);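 further: 0% = growth equal to vehicle treated cultures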; details: S. cerevisiae cln2 rad14 strain, hits give high values
# Outline: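 cln2 rad14 yeast strain; compound exposure; growth inhibition read vs vehicle controls.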
# [11] = NCI Yeast Anticancer Drug Screen. Data for the bub3 strain (AID 167); details: S. cerevisiae bub3 mutant strain, hits give high values
# Outline: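 Whole-cell yeast assay. The mutant strain was incubated with compounds, and growth inhibition was determined by comparison with vehicle-treated cells.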
# [12] = NCI Yeast Anticancer Drug Screen. Data for the wt2 strain (AID 169);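 further: 0% = growth of vehicle-treated yeast cultures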; details: S. cerevisiae wt2 strain growth inhibition, hits give high values
# Outline: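 Read-out: growth inhibition versus vehicle-treated control cultures after compound exposure of the yeast strain.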
# [13] = NCI Yeast Anticancer Drug Screen. Data for the mlh1 strain (AID 171);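 further: 0% = growth of vehicle-treated control cultures of the same strain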; details: S. cerevisiae mlh1 strain growth inhibition, hits give high values
# Outline: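 Read-out: growth inhibition versus vehicle controls. Strain: engineered yeast with a defined DNA repair or cell cycle defect, compound-treated.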
# [14] = NCI Yeast Anticancer Drug Screen. Data for the sgs1 strain (AID 173);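 further: 0% = growth of vehicle-only control cultures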; details: S. cerevisiae sgs1 mutant, hits give high values
# Outline: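 Read-out: yeast growth inhibition relative to vehicle controls, following compound exposure of a strain with a defined DNA repair/cell cycle alteration.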
# [15] = NCI Yeast Anticancer Drug Screen. Data for the mlh1 rad18 strain (AID 175); details: S. cerevisiae mlh1 rad18 strain growth inhibition, hits give high values
# Outline: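 Yeast w/ defined DNA-repair lesions; compound exposure; growth vs vehicle controls → % inhibition.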
# [16] = NCI Yeast Anticancer Drug Screen. Data for the rad18 strain (AID 177); details: S. cerevisiae rad18 mutant growth inhibition, hits give high values
# Outline: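 Readout: growth inhibition vs vehicle controls. Cells: genetically altered yeast strain, DNA repair defect.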
# [17] = at 5.0 µM (retest, dose inferred, filed as 0.5)
# [18] = at 50.0 µM (retest, dose inferred, filed as 5.0)
compound,measurement,setting,value
Cc1cc(NCCCCCCCCNc2cc(C)nc3cc(N)ccc23)c2ccc(N)cc2n1,growth inhibition,[1]; at 1.2 µM,-41%
same,growth inhibition,[1]; at 3.7 µM,-45%
same,growth inhibition,[1]; at 11.0 µM,75% (active)
same,growth inhibition,[1]; at 33.0 µM,98% (active)
same,growth inhibition,[1]; at 100.0 µM,95% (active)
same,growth inhibition,[2]; at 1.2 µM,-65%
same,growth inhibition,[2]; at 3.7 µM,-41%
same,growth inhibition,[2]; at 11.0 µM,92% (active)
same,growth inhibition,[2]; at 33.0 µM,98% (active)
same,growth inhibition,[2]; at 100.0 µM,96% (active)
same,growth inhibition,[3]; at 1.2 µM,-47%
same,growth inhibition,[3]; at 3.7 µM,-30%
same,growth inhibition,[3]; at 11.0 µM,50%
same,growth inhibition,[3]; at 33.0 µM,95% (active)
same,growth inhibition,[3]; at 100.0 µM,95% (active)
same,growth inhibition,[4]; at 1.2 µM,-72%
same,growth inhibition,[4]; at 3.7 µM,-79%
same,growth inhibition,[4]; at 11.0 µM,80% (active)
same,growth inhibition,[4]; at 33.0 µM,98% (active)
same,growth inhibition,[4]; at 100.0 µM,95% (active)
same,growth inhibition,[5]; at 1.2 µM,-39%
same,growth inhibition,[5]; at 3.7 µM,-32%
same,growth inhibition,[5]; [17],15%
same,growth inhibition,[5]; at 11.0 µM,92% (active)
same,growth inhibition,[5]; at 33.0 µM,97% (active)
same,growth inhibition,[5]; [18],98% (active)
same,growth inhibition,[5]; at 50.0 µM,90.2% (active)
same,growth inhibition,[5]; at 100.0 µM,96% (active)
same,growth inhibition,[6]; at 1.2 µM,-70%
same,growth inhibition,[6]; at 3.7 µM,-55%
same,growth inhibition,[6]; [17],12%
same,growth inhibition,[6]; at 11.0 µM,91% (active)
same,growth inhibition,[6]; at 33.0 µM,98% (active)
same,growth inhibition,[6]; [18],98% (active)
same,growth inhibition,[6]; at 50.0 µM,91.4% (active)
same,growth inhibition,[6]; at 100.0 µM,96% (active)
same,growth inhibition,[7]; at 1.2 µM,-40%
same,growth inhibition,[7]; at 3.7 µM,-35%
same,growth inhibition,[7]; at 11.0 µM,87% (active)
same,growth inhibition,[7]; at 33.0 µM,97% (active)
same,growth inhibition,[7]; at 100.0 µM,96% (active)
same,growth inhibition,[8]; [17],8%
same,growth inhibition,[8]; [18],99% (active)
same,growth inhibition,[8]; at 50.0 µM,92.1% (active)
same,growth inhibition,[9]; at 1.2 µM,-18%
same,growth inhibition,[9]; at 3.7 µM,-20%
same,growth inhibition,[9]; at 11.0 µM,39%
same,growth inhibition,[9]; at 33.0 µM,97% (active)
same,growth inhibition,[9]; at 100.0 µM,94% (active)
same,growth inhibition,[10]; [17],18%
same,growth inhibition,[10]; [18],98% (active)
same,growth inhibition,[10]; at 50.0 µM,88% (active)
same,growth inhibition,[11]; at 1.2 µM,-64%
same,growth inhibition,[11]; at 3.7 µM,-45%
same,growth inhibition,[11]; [17],39%
same,growth inhibition,[11]; at 11.0 µM,90% (active)
same,growth inhibition,[11]; at 33.0 µM,97% (active)
same,growth inhibition,[11]; [18],99% (active)
same,growth inhibition,[11]; at 50.0 µM,91.5% (active)
same,growth inhibition,[11]; at 100.0 µM,93% (active)
same,growth inhibition,[12]; at 1.2 µM,-39%
same,growth inhibition,[12]; at 3.7 µM,-36%
same,growth inhibition,[12]; at 11.0 µM,55%
same,growth inhibition,[12]; at 33.0 µM,97% (active)
same,growth inhibition,[12]; at 100.0 µM,95% (active)
same,growth inhibition,[13]; at 1.2 µM,-88%
same,growth inhibition,[13]; at 3.7 µM,-63%
same,growth inhibition,[13]; at 11.0 µM,92% (active)
same,growth inhibition,[13]; at 33.0 µM,97% (active)
same,growth inhibition,[13]; at 100.0 µM,94% (active)
same,growth inhibition,[14]; at 1.2 µM,-64%
same,growth inhibition,[14]; at 3.7 µM,-72%
same,growth inhibition,[14]; at 11.0 µM,65%
same,growth inhibition,[14]; at 33.0 µM,95% (active)
same,growth inhibition,[14]; at 100.0 µM,94% (active)
same,growth inhibition,[15]; [17],7%
same,growth inhibition,[15]; [18],98% (active)
same,growth inhibition,[15]; at 50.0 µM,89.2% (active)
same,growth inhibition,[16]; at 1.2 µM,-45%
same,growth inhibition,[16]; at 3.7 µM,-65%
same,growth inhibition,[16]; at 11.0 µM,66%
same,growth inhibition,[16]; at 33.0 µM,97% (active)
same,growth inhibition,[16]; at 100.0 µM,93% (active)
O=C(/C=C/c1cc(Cl)cc(Cl)c1O)c1cccc(O)c1,growth inhibition,[1]; at 1.2 µM,37%
same,growth inhibition,[1]; at 3.7 µM,36%
same,growth inhibition,[1]; at 11.0 µM,80% (active)
same,growth inhibition,[1]; at 33.0 µM,98% (active)
same,growth inhibition,[1]; at 100.0 µM,99% (active)
same,growth inhibition,[2]; at 1.2 µM,4%
same,growth inhibition,[2]; at 3.7 µM,6%
same,growth inhibition,[2]; at 11.0 µM,50%
same,growth inhibition,[2]; at 33.0 µM,98% (active)
same,growth inhibition,[2]; at 100.0 µM,97% (active)
same,growth inhibition,[3]; at 1.2 µM,66%
same,growth inhibition,[3]; at 3.7 µM,70% (active)
same,growth inhibition,[3]; at 11.0 µM,86% (active)
same,growth inhibition,[3]; at 33.0 µM,97% (active)
same,growth inhibition,[3]; at 100.0 µM,97% (active)
same,growth inhibition,[4]; at 1.2 µM,14%
same,growth inhibition,[4]; at 3.7 µM,25%
same,growth inhibition,[4]; at 11.0 µM,89% (active)
same,growth inhibition,[4]; at 33.0 µM,99% (active)
same,growth inhibition,[4]; at 100.0 µM,98% (active)
same,growth inhibition,[5]; at 1.2 µM,1%
same,growth inhibition,[5]; at 3.7 µM,16%
same,growth inhibition,[5]; [17],14%
same,growth inhibition,[5]; at 11.0 µM,67%
same,growth inhibition,[5]; at 33.0 µM,97% (active)
same,growth inhibition,[5]; [18],97% (active)
same,growth inhibition,[5]; at 50.0 µM,94% (active)
same,growth inhibition,[5]; at 100.0 µM,97% (active)
same,growth inhibition,[6]; at 1.2 µM,-19%
same,growth inhibition,[6]; at 3.7 µM,0%
same,growth inhibition,[6]; [17],-9%
same,growth inhibition,[6]; at 11.0 µM,85% (active)
same,growth inhibition,[6]; at 33.0 µM,99% (active)
same,growth inhibition,[6]; [18],99% (active)
same,growth inhibition,[6]; at 50.0 µM,95.2% (active)
same,growth inhibition,[6]; at 100.0 µM,98% (active)
same,growth inhibition,[7]; at 1.2 µM,31%
same,growth inhibition,[7]; at 3.7 µM,48%
same,growth inhibition,[7]; at 11.0 µM,96% (active)
same,growth inhibition,[7]; at 33.0 µM,98% (active)
same,growth inhibition,[7]; at 100.0 µM,97% (active)
same,growth inhibition,[8]; [17],6%
same,growth inhibition,[8]; [18],95% (active)
same,growth inhibition,[8]; at 50.0 µM,94% (active)
same,growth inhibition,[9]; at 1.2 µM,9%
same,growth inhibition,[9]; at 3.7 µM,23%
same,growth inhibition,[9]; at 11.0 µM,74% (active)
same,growth inhibition,[9]; at 33.0 µM,98% (active)
same,growth inhibition,[9]; at 100.0 µM,98% (active)
same,growth inhibition,[10]; [17],29%
same,growth inhibition,[10]; [18],98% (active)
same,growth inhibition,[10]; at 50.0 µM,91.5% (active)
same,growth inhibition,[11]; at 1.2 µM,-12%
same,growth inhibition,[11]; at 3.7 µM,-11%
same,growth inhibition,[11]; [17],38%
same,growth inhibition,[11]; at 11.0 µM,39%
same,growth inhibition,[11]; at 33.0 µM,97% (active)
same,growth inhibition,[11]; [18],97% (active)
same,growth inhibition,[11]; at 50.0 µM,93.2% (active)
same,growth inhibition,[11]; at 100.0 µM,97% (active)
same,growth inhibition,[12]; at 1.2 µM,29%
same,growth inhibition,[12]; at 3.7 µM,27%
same,growth inhibition,[12]; at 11.0 µM,89% (active)
same,growth inhibition,[12]; at 33.0 µM,98% (active)
same,growth inhibition,[12]; at 100.0 µM,98% (active)
same,growth inhibition,[13]; at 1.2 µM,0%
same,growth inhibition,[13]; at 3.7 µM,21%
same,growth inhibition,[13]; at 11.0 µM,80% (active)
same,growth inhibition,[13]; at 33.0 µM,98% (active)
same,growth inhibition,[13]; at 100.0 µM,98% (active)
same,growth inhibition,[14]; at 1.2 µM,22%
same,growth inhibition,[14]; at 3.7 µM,23%
same,growth inhibition,[14]; at 11.0 µM,78% (active)
same,growth inhibition,[14]; at 33.0 µM,98% (active)
same,growth inhibition,[14]; at 100.0 µM,98% (active)
same,growth inhibition,[15]; [17],46%
same,growth inhibition,[15]; [18],97% (active)
same,growth inhibition,[15]; at 50.0 µM,92.7% (active)
same,growth inhibition,[16]; at 1.2 µM,14%
same,growth inhibition,[16]; at 3.7 µM,13%
same,growth inhibition,[16]; at 11.0 µM,56%
same,growth inhibition,[16]; at 33.0 µM,98% (active)
same,growth inhibition,[16]; at 100.0 µM,98% (active)
